This passage reports growth results from PubChem BioAssay (NCI).

This is part of a sample that, as a whole, favours compounds with a hit. Of some 83,000 tested, about 20% had one in any assay.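 Activity criterion: percent growth below 10, measured after cells in 96-well plates were exposed to a single compound concentration for 48 hours.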 A number with no mark means an inactive call. The source made the active and inactive calls.

The experiment has as its system HCT-15 colon. The experiment can be described thus: NCI-60 one-dose screen, 48 h (100 = growth as untreated, 0 = no growth, -100 = all killed). The following applies: 10 µM unless noted. The method, then: Growth inhibition of the HCT-15 human tumor cell line is measured as a screen for anti-cancer activity. Cells are grown in 96 well plates and exposed to the test compound for 48 hours. Compounds are tested at a single concentration, which is 10^-5 M for most compounds. The reported endpoint is percent growth (GI% or GIPRCNT), where numbers from 0 - 100% represent growth inhibition, and numbers from -100% - 0 represent cell death. For example, a value of 40 represents 60% growth inhibition. A value of 0 means no net growth occurred over the course of the experiment. A value of -40 indicates 40% of cells at the beginning of the experiment died by the end of the experiment. A value of -100 means all cells are dead at the end of the experiment.
NCI-60 Human Tumor Cell Lines Screen was performed using the standard one-dose NCI protocol, which is described in more detail at https://dtp.cancer.gov/discovery_development/nci-60/default.htm.
Compounds with GIPRCNT values below 10 were considered active. Activity score was based on GIPRCNT using the following formula: […]
Score is 0 for GIPRCNT values of 100 or above, 50 for GIPRCNT values of 0, and 100 for GIPRCNT values of -100.
Regarding `O=C1CCCc2nc3sc4c(=O)n(-c5ccccc5Cl)nnc4c3cc21`, the growth was 84.3%.

As to `CCc1cccc(Sc2cc(C(=O)N3Cc4ccc(OCCN(C)C)cc4C3)ccc2O)c1`, the growth was 30.7%.

As to `CCNCc1ccc(O)c2ncccc12`, the growth is 28%.

`O=c1[nH]c(-c2ccc(Cl)cc2)cn1-c1ccc(-n2cc(-c3ccc(Cl)cc3)[nH]c2=O)cc1`: the growth was 98.8%.

`COc1ccc2cc(Cn3cc[n+](Cc4ccc5ccccc5c4)c3)ccc2c1`: the growth is 95.7%.

With `O=C1c2cccnc2C(=O)c2c1c(C(=O)OCCCN1CCCCC1)c1ccccn21`, the growth is -55.5% (active).

With `N#Cc1c(NC(=O)c2cccs2)[n+]([O-])c2ccc(Cl)cc2[n+]1[O-]`, the growth was 111%.

With `Cn1c(/C=C/[N+](=O)[O-])cc2ccccc21`, the growth was -56.7% (active).

Take `CC/C=C\C/C=C/C=C1/C(=O)C=C[C@@H]1C/C=C\CCCC(=O)OC`: the growth is 4.13% (active).

For `O=C1OCC2=C1C(c1cccc(C(F)(F)F)c1)c1cc3c(cc1N2CCO)OCO3` (stereo not given), the growth is 25.2%.

Turning to `CS(=O)(=O)Nc1cc(-c2ccc3ncnc(Nc4ccc5c(cnn5Cc5cccnc5)c4)c3c2)cnc1Cl`, the growth was 84.7%.

As to `CC[C@H](CC[C@@H](C)[C@H]1CC[C@H]2[C@@H]3CC[C@@H]4CC(=O)/C(=C\c5ccncc5)C[C@]4(C)[C@H]3CC[C@]12C)C(C)C`, the growth was 102%.

`C/C(=C(\c1ccc(OCCN2CCCCCC2)cc1)c1ccc(OC(=O)Cc2ccccc2)cc1)c1ccc(Cl)cc1`: the growth was -15.5% (active).

On to `C[Se]C(=O)CC1=C2C=C(F)C=CC2/C(=C\c2ccc(S(C)=O)cc2)C1C` (stereo not given), for which the growth was 15%.

Regarding `CC(=O)Nc1c(Cl)cc(Cl)c2c1Cc1cc([N+](=O)[O-])ccc1-2`, the growth was 89.7%.

On to `C=CCN=C(N)SCCCCCCSC(N)=NCC=C`, for which the growth was 96.4%.

As for `O=C(CN1C(=O)NC2NC(=O)NC21)N/N=C/c1ccc(Cl)cc1Cl` (stereo not given), the growth is 104%.

For `Cc1cc(C)cc(Nc2ccc([N+](=O)[O-])c(NCCN3CCOCC3)n2)c1`, the growth is 11.5%.

Take `Clc1nn2c(Cn3cnc4c(NCc5ccccc5)ncnc43)nnc2c2ccccc12`: the growth is 25.8%.

Turning to `CN1C(=O)N(C)C2C1NC(=S)N2/N=C/C=C/c1ccccc1[N+](=O)[O-]` (stereo not given), the growth was 29%.

Take `COc1ccc(/C=C/C(=O)c2ccc(Nc3nc(Nc4ccc(F)cc4)nc(Nc4ccc(Cl)cc4)n3)cc2)cc1`: the growth was 100%.

In the case of `COc1cc2cc(Oc3ccc(NC(=O)Nc4ccccc4)cc3)c(C)nc2cc1OCCN1CCCCC1`, the growth was 14.3%.

With `COC(=O)C1=C(C)NC(C)=C(C(=O)OCC(C)C)C1c1ccccc1[N+](=O)[O-]` (stereo not given), the growth is 41%.

As for `c1ccc2cc(Cn3c[n+](Cc4ccc5ccccc5c4)c4ccccc43)ccc2c1`, the growth is 53.6%.

As to `Cc1ccc(-c2nc(C(Cl)Cl)nc3cc(C)nn23)cc1`, the growth is -2.36% (active).

Turning to `COC(=O)Cc1nc(C#N)c(N(C)C)o1`, the growth was 99.4%.

As for `C#CC#CC#CC#CC#CC#CC#CC#CC[C@H]1OC[C@H](COC(=O)O[C@@H](C(=O)O[C@H]2C[C@@]3(O)[C@@H](OC(=O)c4ccccc4)[C@@H]4[C@]5(OC(C)=O)CO[C@@H]5C[C@H](O)[C@@]4(C)C(=O)[C@H](OC(C)=O)C(=C2C)C3(C)C)[C@@H](NC(=O)c2ccccc2)c2ccccc2)O1`, the growth is 99.5%.

`COC1=CC(c2ccc[nH]2)=N/C1=C\c1[nH]c(C)c(CC(=O)OCc2ccccc2)c1C`: the growth was -11% (active).

`CCCCN1C(=O)/C(=c2\sc3n(c2=O)NC2C(N=3)N(CC)C(=O)N2CC)c2ccccc21` (stereo not given): the growth is 33.5%.

As for `Cc1cccc(N2CCN(C(=S)c3ccc4c(c3)OCO4)CC2)c1`, the growth was 12.5%.

As for `COc1cc(Nc2c3ccc(Cl)cc3nc3ccc(OC)cc23)c2ncccc2c1`, the growth was 23.8%.

For `COc1ncc2cc1NS(=O)(=O)c1cccc(c1)C(=O)NCC1=CC=C(S1)c1ncnc3c1SC2=C3C`, the growth is -18.2% (active).

Regarding `Cc1ccc(/C=C/C(=O)c2ccc(NC(=O)CSc3nc4c([nH]3)c(=O)n(C)c(=O)n4C)cc2)c(C)c1`, the growth is 70.7%.

With `COc1ccccc1-n1c(-c2cc(O)ccc2C)cn2c3c(=O)[nH]c(=O)n(C)c3nc12`, the growth was 85.8%.

Turning to `O=C(CBr)CN1C(=O)c2ccccc2C1=O`, the growth was 110%.

In the case of `CC1CN=C(c2cccc(-c3ccc(-c4ccccc4)o3)c2)N1` (stereo not given), the growth is -57.5% (active).

On to `CCc1ccc(CCC(=O)Nc2ncc(Cc3ccc(Cl)cc3)s2)o1`, for which the growth is 21.9%.

As to `CO[C@H](C(=O)[C@@H](O)[C@@H](C)O)[C@@H]1Cc2cc3cc(O[C@H]4C[C@@H](O[C@H]5C[C@@H](O)[C@H](O)C(C)O5)[C@H](O)C(C)O4)c(C)c(O)c3c(O)c2C(=O)[C@H]1O[C@H]1C[C@@H](O[C@H]2C[C@@H](O[C@H]3C[C@@H](OC)[C@H](O)C(C)O3)[C@@H](O)C(C)O2)C(O)(O)C(C)O1` (stereo not given in full), the growth is 34.2%.

Turning to `COC(=O)C1=C(C(=O)Nc2cccnc2)C2OC1(C(Cc1ccccc1)Oc1ccccc1)C1OC21` (stereo not given), the growth is 14.4%.

Take `CC(C)CCC[C@@H](C)C1CCC2C3CCC4=C/C(=N/OCCN(C)C)CC[C@]4(C)C3CC[C@@]21C` (stereo not given in full): the growth was 98.3%.
